# Laboratory results published in PubChem BioAssay AID1259313 (Sanford-Burnham Center for Chemical Genomics, 2017).
# In all, about 340,000 compounds went through this assay and about 8,500 (2.5%) were called active.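 Rule for the calls: active = melting temperature shift of at least 10% of the positive control shift, at one fixed dose; inactive = the rest.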 For the sample, actives were picked, then their nearest neighbours and some compounds at random.
# Test system: Glutamate receptor ionotropic, NMDA 3A (GRIN3A) ligand-binding domain
# Assay: binders of NR3A ligand-binding domain, primary screen, biophysical, differential scanning fluorimetry, uHTS (AID 1259313)
# Conditions: NR3A LBD differential scanning fluorimetry, at 25 µM, hits give high values, 0% = protein alone, 100% = glycine-bound protein
row,SMILES,Tm shift relative to glycine control
1,CCCN(CCC)c1c([N+](=O)[O-])c(=O)oc2ccccc12,-4.15% (inactive)
2,Cc1ccc(Nc2nc(-c3ccc(O)cc3O)cs2)nc1,27.4% (active)
3,CC(C)Oc1ccc(CC(=O)NNC(=S)Nc2ccc(Br)cc2)cc1,-3.79% (inactive)
4,CC1CCCCC1NC(=O)Cn1cnc2c1c(=O)n(C)c(=O)n2C (stereo not given),-0.41% (inactive)
5,C=CCn1c(SCc2ccc(C(=O)NCCO)cc2)nc2ccccc2c1=O,-2.22% (inactive)
6,CCOC(=O)c1c(Cc2ccc(Cl)cc2)c[nH]c1C,-13.2% (inactive)
7,O=C(CSc1ncnc2scc(-c3ccccc3)c12)NCc1ccc2c(c1)OCO2,-0.99% (inactive)
8,Cn1c(Cc2cccc3ccccc23)nnc1SCC(=O)N1CCN(c2cccc(Cl)c2)CC1,5.43% (inactive)
9,COc1cc(C2c3cc4c(cc3C(O)C3COC(=O)C23)OCO4)cc(OC)c1OC (stereo not given),0.33% (inactive)
10,Cc1ccc(C(=O)NCC(=O)OCC(=O)Nc2cccc(S(=O)(=O)N3CCCC3)c2)cc1C,-2.16% (inactive)
11,O=C(Nc1ccc2nc3n(c(=O)c2c1)CCCC3)c1ccc(Cl)nc1,-1.29% (inactive)
12,Cc1ccc(S(=O)(=O)N2[C@@H](c3ccc(Br)cc3)C(C(=O)O)=C[C@H]2CC2CCCC2)cc1,-1.23% (inactive)
13,COc1cc(NS(=O)(=O)c2ccc(NC(=S)NC(=O)c3ccc(Br)cc3)cc2)ncn1,-6.1% (inactive)
14,CC1=NN(C(N)=S)C(=O)C1N=Nc1cc(Cl)ccc1Cl (stereo not given),8.72% (inactive)
15,Cc1cc(=O)oc2c(C)c(OCC(=O)NCCc3ccc(S(N)(=O)=O)cc3)ccc12,-1.05% (inactive)
16,CC(C)c1nnc(NC(=O)C2CC(=O)N(CCc3ccc(F)cc3)C2)s1 (stereo not given),-0.27% (inactive)
17,O=c1cc(-c2ccccc2)[nH]c2cc(F)ccc12,-1.79% (inactive)
18,O=C(CSc1ccccc1)Nc1ccc(C(=O)Nc2cccc(O)c2)cc1,29.4% (active)
19,Cc1ccc2[nH]cc(CCNC(=O)C3CCCCC3)c2c1,1.08% (inactive)
20,CCOc1ccc(NC(=O)CCCCCN2C(=O)[C@@H]3Cc4ccccc4CN3C2=O)cc1,-0.91% (inactive)
21,CCCc1cc(C(=O)Nc2ccc(Cl)cn2)cs1,0.69% (inactive)
22,CCCCOC(=O)Cn1c(=O)n(CC(=O)OCCCC)c2cc(C)ccc21,10.7% (active)
23,O=P(O)(CP(=O)(c1ccccc1)c1ccccc1)c1ccccc1O,-4.72% (inactive)

row,SMILES,Tm shift relative to glycine control
1,O=S(=O)(c1ccc(Cl)cc1)N1CCCN(c2ccc(C(F)(F)F)cn2)CC1,-4.38% (inactive)
2,OCCNc1nc(Nc2ccc(Cl)c(Cl)c2)nc2ccccc12,15.3% (active)
3,C#CCNC(=O)C1=C[C@@H](c2ccccc2)[C@H](CCCO)[C@@H](OCC)O1,-1.23% (inactive)
4,O=C(/C=C/c1ccco1)Nc1cccc(-c2nc3ccccc3[nH]2)c1,22.5% (active)
5,CC(C)Oc1ccc(/C=C(\NC(=O)/C=C/c2ccco2)C(=O)NCCc2nc3ccccc3[nH]2)cc1,-0.09% (inactive)
6,COCCNC(=O)Nc1ccc2nc(-c3ccco3)c(-c3ccco3)nc2c1,-1.95% (inactive)
7,COc1ccc(C(=O)Nc2cc(C)ccc2NC(=O)COc2ccccc2)cc1,-0.91% (inactive)
8,COc1ccccc1-c1nnc2n1N=C(c1ccc(OC(F)F)c(OCC3CC3)c1)CS2,20.6% (active)
9,COc1cccc(CNC(=O)c2nnn(CC(=O)Nc3cc(Cl)ccc3C)c2N)c1,2.58% (inactive)
10,Cc1cc(Cl)ccc1OCCCC(=O)NCc1ccncc1,21.3% (active)
11,C#CCOCCOCCOCCNc1nc(N2CCN(C(=O)CCCCCCCCCCNC(=O)[C@H](CCCCN)n3cc(C)nn3)CC2)nc(N2CCN(C(=O)CCCCCCCCCCNC(=O)[C@H](CO)n3cc(CCCSC)nn3)CC2)n1,24.7% (active)
12,COc1ccc(/C=C(/CC(=O)Nc2ccc(C)cc2)c2nc3ccccc3s2)cc1,-2.24% (inactive)
13,Cc1cccc([C@H]2[C@@H]3C=CC[C@@H](C)[C@@H]3C(=O)N2Cc2ccccc2)c1,0.67% (inactive)
14,O=C(N/N=C/c1ccc(OCc2ccccc2)cc1)c1ccc(O)cc1,28.3% (active)
15,COc1ccc(S(=O)(=O)N2CCOCC2)cc1NC(=O)CSc1nnc(NC2CC2)s1,1.84% (inactive)
16,CC(=O)c1cccc(NC(=S)N2CCCC2)c1,2.43% (inactive)
17,Cc1ccc(Cc2cncc(O)c2)cc1S(=O)(=O)O,0.09% (inactive)
18,CCc1cc(-c2nnc(SCC(=O)NC3CC3)n2C)cs1,-0.41% (inactive)
19,CCc1nc(Nc2ccc3nccnc3c2)c2oc3ccccc3c2n1,-14.2% (inactive)
20,Cc1ccc(S(=O)(=O)c2ccc(Cl)cc2)cc1S(=O)(=O)NC(C(=O)O)C(C)C (stereo not given),-2.2% (inactive)
21,COc1ccccc1-n1cnc2cc(NS(=O)(=O)c3ccccc3)ccc21,0.96% (inactive)
22,Cn1c(=O)c2c(nc(NCCc3ccccc3)n2Cc2ccccc2)n(C)c1=O,-12.7% (inactive)
23,NS(=O)(=O)c1cccc(NC(=O)CSc2nc3ccccc3n2-c2ccccc2)c1,-3.25% (inactive)

row,SMILES,Tm shift relative to glycine control
1,Cc1ccc(C(=O)/C=C/c2c(C)nn(-c3ccccc3)c2Cl)cc1,-10.2% (inactive)
2,C/C(=N\NS(=O)(=O)c1ccccc1)c1c(O)cc(C)oc1=O,5.22% (inactive)
3,CNC(=O)c1sc(NCc2ccccc2OC)nc1C,0.18% (inactive)
4,FC(F)(F)c1cccc(NC(=S)Nc2cccc(Cl)c2)c1,15.7% (active)
5,Cc1ccc2cc(C)c(N3CCN(c4ccc(F)cc4)CC3)nc2c1,1.71% (inactive)
6,CC(=O)c1ccc(OCCCC(=O)Nc2ccc(C)c(S(=O)(=O)N3CCOCC3)c2)cc1,1.04% (inactive)
7,CCc1cc(C(=O)c2ccc(OC)cc2)c(NC(=O)CN2CCN(C)CC2)s1,-0.69% (inactive)
8,Cc1cccc(OCCNC(=S)NC(=O)c2cccnc2)c1,1.46% (inactive)
9,Cc1ccc(-c2c3c(=O)n(C)c(=O)n(C)c3cn2-c2ccccc2O)cc1,22.9% (active)
10,Cc1cccc(C(=O)Nc2ccc3c(c2)C(=O)N(CC(C)C)C3=O)c1,0.17% (inactive)
11,O=C(Cc1ccc(Cl)cc1)c1ccccc1,-0.17% (inactive)
12,COc1ccc(OC)c(S(=O)(=O)N2CCCC(C(=O)NCCc3ccccc3)C2)c1 (stereo not given),0.67% (inactive)
13,O=C1CSC(c2ccc(Cl)cc2)N1 (stereo not given),0.65% (inactive)
14,Cc1ccc(CNC(=O)[C@@H](NC(=O)Cc2ccccc2)C(C)C)cc1,-6.13% (inactive)
15,O=C(CSc1ccccc1)Nc1ccc(NC(=O)c2ccco2)cc1,11.8% (active)
16,O=C(CC1C(=O)NCCN1CC(c1ccccc1)c1ccccc1)NCC1CCOCC1 (stereo not given),3.8% (inactive)
17,NS(=O)(=O)c1ccc2nc(NC(=O)C3=COCCO3)sc2c1,-8.75% (inactive)
18,CC1CN(CC(=O)NC(C)c2ccccc2)CC(C)O1 (stereo not given),-1.03% (inactive)
19,COc1cc(C#Cc2ccc3cc(CCCO)oc(=O)c3c2)cc(OC)c1,-0.81% (inactive)
20,CCOc1ccc(CN2CCN(Cc3ccc(C)o3)CC2CCO)cc1 (stereo not given),1.84% (inactive)
21,COc1ccc(NC(C(=O)Nc2cccc(C(C)=O)c2)c2ccccc2)cc1 (stereo not given),-15.9% (inactive)
22,CC1(C)C=Cc2c(ccc3c2OC[C@@H](c2ccc(O)cc2O)C3)O1,8.09% (inactive)
23,O=C(CC1SC(N2CCOCC2)=NC1=O)Nc1ccccc1F (stereo not given),-1.22% (inactive)

row,SMILES,Tm shift relative to glycine control
1,CCOC(=O)C1Nc2ccc(C(F)(F)F)cc2C2C=CCC12 (stereo not given),52.4% (active)
2,O=C(/C=C/c1ccccc1Cl)Nc1ccc(S(=O)(=O)Nc2ncccn2)cc1,3.4% (inactive)
3,O=C(NCCS(=O)(=O)N1CCN(c2ccccc2)CC1)c1ccco1,2.13% (inactive)
4,CC12CCC(C(=O)N(NC(=O)c3ccccc3O)C1=O)C2(C)C (stereo not given),2.74% (inactive)
5,COC(=O)c1ccc(NC(=O)Nc2ccc(C)cc2)cc1,14.4% (active)
6,O=C(NNC(=O)c1ccc(-n2cncn2)c([N+](=O)[O-])c1)c1ccccc1,3.86% (inactive)
7,COc1cc(CO)c(C2(CO)CCCC2)cc1OC,-9.65% (inactive)
8,Cn1nc(C(F)(F)F)c(C(=O)Nc2cccc(C(F)(F)F)c2)c1SCc1ccc(Cl)cc1,6.13% (inactive)
9,NC1=NC(=O)S/C1=C\c1ccc(O)cc1,32.2% (active)
10,CC(NC(=O)Nc1ccccc1)c1ccccc1 (stereo not given),-5.71% (inactive)
11,Cc1nn(C)cc1/C=C1\CCC/C(=C\c2cn(C)nc2C)C1=O,-1.19% (inactive)
12,COc1cc2c(cc1OC)C(c1ccccc1Br)NC(=O)C2 (stereo not given),-0.95% (inactive)
13,CC(=O)c1ccccc1NC(=O)C1CC(=O)N(c2ccc3c(c2)OCCO3)C1 (stereo not given),-0.26% (inactive)
14,Cc1ccc(C)c(OCCC(=O)OCC(=O)c2ccc3c(c2)NC(=O)CO3)c1,1.04% (inactive)
15,O=C(CCN1C(=O)C2C3C=CC(C3)C2C1=O)Oc1ccc2ccccc2c1 (stereo not given),-2.31% (inactive)
16,CS(=O)(=O)N(Cc1ccccc1)c1ccc(C(=O)NN=C2CCCCCC2)cc1,0.85% (inactive)
17,CCOC(=O)C1CCN(C(=O)c2cccc(S(=O)(=O)N(CC)c3ccccc3)c2)CC1,0.33% (inactive)
18,Cc1ccc(Nc2nnc(SCC(=O)c3cc4ccccc4o3)s2)cc1C,11.5% (active)
19,COc1ccccc1NC(=O)c1cc(N2C(=O)C3C4CCC(C4)C3C2=O)ccc1Cl (stereo not given),-3.68% (inactive)
20,O=C(Cn1c2[n+](c3ccc(C(F)(F)F)cc31)CCCCC2)Nc1c(F)cccc1F,-0.45% (inactive)
21,CCOc1ccc(NC(=O)CC2C(=O)N(c3ccccc3)C(=O)N2CCOC)cc1 (stereo not given),-0.16% (inactive)
